# Tests used:
# [1] = tested on: HCI01 (cells of a triple-negative basal-like breast cancer xenograft); experiment: cell viability of combination (% of vehicle); higher = less cytotoxic; settings: 1 µM; 72 h; partner dose: 10 nM
# Protocol: (§1)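 PDX cells were treated for 72 h with each drug at 1 µM plus carfilzomib (10 nM; 100 nM for WHIM2). Luciferase viability is expressed as percent of vehicle.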
# [2] = tested on: UCD52 (cells of a triple-negative basal-like breast cancer xenograft); experiment: as above; settings: 1 µM; 72 h; partner dose: 10 nM
# Protocol: as §1
SMILES,cell viability of combination [1],cell viability of combination [2]
CCN(CC)CCCC(C)Nc1ccnc2cc(Cl)ccc12.O=P(O)(O)O.O=P(O)(O)O (stereo unspecified) [Chloroquine diphosphate] + CC(C)C[C@H](NC(=O)[C@H](CCc1ccccc1)NC(=O)CN1CCOCC1)C(=O)N[C@@H](Cc1ccccc1)C(=O)N[C@@H](CC(C)C)C(=O)[C@@]1(C)CO1 [Carfilzomib],64,52.9
Cl.Nc1ccn(C2OC(CO)C(O)C2O)c(=O)n1 (stereo unspecified) [Cytarabine hydrochloride] + CC(C)C[C@H](NC(=O)[C@H](CCc1ccccc1)NC(=O)CN1CCOCC1)C(=O)N[C@@H](Cc1ccccc1)C(=O)N[C@@H](CC(C)C)C(=O)[C@@]1(C)CO1 [Carfilzomib],65.5,77.1
CC[C@@H]1/C=C(\C)C[C@H](C)C[C@H](OC)[C@H]2O[C@@](O)(C(=O)C(=O)N3CCCC[C@H]3C(=O)O[C@H](/C(C)=C/[C@@H]3CC[C@H](Cl)[C@H](OC)C3)[C@H](C)[C@@H](O)CC1=O)[C@H](C)C[C@@H]2OC [Pimecrolimus] + CC(C)C[C@H](NC(=O)[C@H](CCc1ccccc1)NC(=O)CN1CCOCC1)C(=O)N[C@@H](Cc1ccccc1)C(=O)N[C@@H](CC(C)C)C(=O)[C@@]1(C)CO1 [Carfilzomib],95.7,49.2
Cl.Cl.O=C1c2c(O)ccc(O)c2C(=O)c2c(NCCNCCO)ccc(NCCNCCO)c21 [Mitoxantrone HCl] + CC(C)C[C@H](NC(=O)[C@H](CCc1ccccc1)NC(=O)CN1CCOCC1)C(=O)N[C@@H](Cc1ccccc1)C(=O)N[C@@H](CC(C)C)C(=O)[C@@]1(C)CO1 [Carfilzomib],74.1,30
C#Cc1cccc(Nc2ncnc3cc(OCCOC)c(OCCOC)cc23)c1 [Erlotinib] + CC(C)C[C@H](NC(=O)[C@H](CCc1ccccc1)NC(=O)CN1CCOCC1)C(=O)N[C@@H](Cc1ccccc1)C(=O)N[C@@H](CC(C)C)C(=O)[C@@]1(C)CO1 [Carfilzomib],66.8,49.1
Nc1ncn(C2OC(CO)C(O)C2O)c(=O)n1 (stereo unspecified) [5-Azacytidine] + CC(C)C[C@H](NC(=O)[C@H](CCc1ccccc1)NC(=O)CN1CCOCC1)C(=O)N[C@@H](Cc1ccccc1)C(=O)N[C@@H](CC(C)C)C(=O)[C@@]1(C)CO1 [Carfilzomib],75.9,68.2
CN1CCN(CCOc2cc(OC3CCOCC3)c3c(Nc4c(Cl)ccc5c4OCO5)ncnc3c2)CC1 [Saracatinib (AZD0530)] + CC(C)C[C@H](NC(=O)[C@H](CCc1ccccc1)NC(=O)CN1CCOCC1)C(=O)N[C@@H](Cc1ccccc1)C(=O)N[C@@H](CC(C)C)C(=O)[C@@]1(C)CO1 [Carfilzomib],66.1,39.3
CN1CCCC1CCOC(C)(c1ccccc1)c1ccc(Cl)cc1.O=C(O)C=CC(=O)O (stereo unspecified) [Clemastine Fumarate] + CC(C)C[C@H](NC(=O)[C@H](CCc1ccccc1)NC(=O)CN1CCOCC1)C(=O)N[C@@H](Cc1ccccc1)C(=O)N[C@@H](CC(C)C)C(=O)[C@@]1(C)CO1 [Carfilzomib],77.2,61.1
COc1cc2nccc(Oc3ccc(NC(=O)NC4CC4)c(Cl)c3)c2cc1C(N)=O [Lenvatinib (E7080)] + CC(C)C[C@H](NC(=O)[C@H](CCc1ccccc1)NC(=O)CN1CCOCC1)C(=O)N[C@@H](Cc1ccccc1)C(=O)N[C@@H](CC(C)C)C(=O)[C@@]1(C)CO1 [Carfilzomib],97.9,38.2
Clc1ccc(COC(Cn2ccnc2)c2ccc(Cl)cc2Cl)cc1.O=[N+]([O-])O (stereo unspecified) [Econazole nitrate] + CC(C)C[C@H](NC(=O)[C@H](CCc1ccccc1)NC(=O)CN1CCOCC1)C(=O)N[C@@H](Cc1ccccc1)C(=O)N[C@@H](CC(C)C)C(=O)[C@@]1(C)CO1 [Carfilzomib],89.1,59.8
Cc1ccc(C(=O)N(CCCN)C(c2nc3cc(Cl)ccc3c(=O)n2Cc2ccccc2)C(C)C)cc1 (stereo unspecified) + CC(C)C[C@H](NC(=O)[C@H](CCc1ccccc1)NC(=O)CN1CCOCC1)C(=O)N[C@@H](Cc1ccccc1)C(=O)N[C@@H](CC(C)C)C(=O)[C@@]1(C)CO1 [Carfilzomib],88.6,42.9
CCCCCCCCc1ccc(CCC(N)(CO)CO)cc1.Cl [Fingolimod (FTY720)] + CC(C)C[C@H](NC(=O)[C@H](CCc1ccccc1)NC(=O)CN1CCOCC1)C(=O)N[C@@H](Cc1ccccc1)C(=O)N[C@@H](CC(C)C)C(=O)[C@@]1(C)CO1 [Carfilzomib],77.3,61.5
CC1(COc2ccc3c(c2)ncn3-c2ccc3cccc(N4CCC(N)CC4)c3n2)COC1 + CC(C)C[C@H](NC(=O)[C@H](CCc1ccccc1)NC(=O)CN1CCOCC1)C(=O)N[C@@H](Cc1ccccc1)C(=O)N[C@@H](CC(C)C)C(=O)[C@@]1(C)CO1 [Carfilzomib],102,135
O=C1C=CC=CC1=C1NC(=C2C=CC=CC2=O)N(c2ccc(C(=O)O)cc2)N1 [Deferasirox] + CC(C)C[C@H](NC(=O)[C@H](CCc1ccccc1)NC(=O)CN1CCOCC1)C(=O)N[C@@H](Cc1ccccc1)C(=O)N[C@@H](CC(C)C)C(=O)[C@@]1(C)CO1 [Carfilzomib],67.8,61.2
C=C1C(=CC=C2CCCC3(C)C2CCC3C(C)CCCC(C)C)CC(O)CC1O (stereo unspecified) [Alfacalcidol] + CC(C)C[C@H](NC(=O)[C@H](CCc1ccccc1)NC(=O)CN1CCOCC1)C(=O)N[C@@H](Cc1ccccc1)C(=O)N[C@@H](CC(C)C)C(=O)[C@@]1(C)CO1 [Carfilzomib],55.4,41
Br.Cc1ccc(Sc2ccccc2N2CCNCC2)c(C)c1 + CC(C)C[C@H](NC(=O)[C@H](CCc1ccccc1)NC(=O)CN1CCOCC1)C(=O)N[C@@H](Cc1ccccc1)C(=O)N[C@@H](CC(C)C)C(=O)[C@@]1(C)CO1 [Carfilzomib],98.3,50.8
C=CC(=O)Nc1cc(Nc2nccc(-c3cn(C)c4ccccc34)n2)c(OC)cc1N(C)CCN(C)C + CC(C)C[C@H](NC(=O)[C@H](CCc1ccccc1)NC(=O)CN1CCOCC1)C(=O)N[C@@H](Cc1ccccc1)C(=O)N[C@@H](CC(C)C)C(=O)[C@@]1(C)CO1 [Carfilzomib],59.8,53.7
COC(=O)NC(C(=O)N1CCCC1c1ncc(-c2ccc(-c3ccc(-c4cnc(C5CCCN5C(=O)C(NC(=O)OC)C(C)C)[nH]4)cc3)cc2)[nH]1)C(C)C (stereo unspecified) + CC(C)C[C@H](NC(=O)[C@H](CCc1ccccc1)NC(=O)CN1CCOCC1)C(=O)N[C@@H](Cc1ccccc1)C(=O)N[C@@H](CC(C)C)C(=O)[C@@]1(C)CO1 [Carfilzomib],70.8,60.4
Cc1cc(-n2c(=O)[nH]c(=O)n(C)c2=O)ccc1Oc1ccc(SC(F)(F)F)cc1 [Toltrazuril] + CC(C)C[C@H](NC(=O)[C@H](CCc1ccccc1)NC(=O)CN1CCOCC1)C(=O)N[C@@H](Cc1ccccc1)C(=O)N[C@@H](CC(C)C)C(=O)[C@@]1(C)CO1 [Carfilzomib],76.4,61
CCCSc1nc(NC2CC2c2ccc(F)c(F)c2)c2nnn(C3CC(OCCO)C(O)C3O)c2n1 (stereo unspecified) [Ticagrelor] + CC(C)C[C@H](NC(=O)[C@H](CCc1ccccc1)NC(=O)CN1CCOCC1)C(=O)N[C@@H](Cc1ccccc1)C(=O)N[C@@H](CC(C)C)C(=O)[C@@]1(C)CO1 [Carfilzomib],95.1,54.3
CCN1CCN(Cc2ccc(Nc3ncc(F)c(-c4cc(F)c5nc(C)n(C(C)C)c5c4)n3)nc2)CC1.CS(=O)(=O)O + CC(C)C[C@H](NC(=O)[C@H](CCc1ccccc1)NC(=O)CN1CCOCC1)C(=O)N[C@@H](Cc1ccccc1)C(=O)N[C@@H](CC(C)C)C(=O)[C@@]1(C)CO1 [Carfilzomib],62.7,64.9
COC(=O)C12CCC(C)(C)CC1C1C(=O)C=C3C4(C)C=C(C#N)C(=O)C(C)(C)C4CCC3(C)C1(C)CC2 (stereo unspecified) [Bardoxolone methyl] + CC(C)C[C@H](NC(=O)[C@H](CCc1ccccc1)NC(=O)CN1CCOCC1)C(=O)N[C@@H](Cc1ccccc1)C(=O)N[C@@H](CC(C)C)C(=O)[C@@]1(C)CO1 [Carfilzomib],158,28.1
COc1cc(C(=O)O)ccc1NC(=O)C1NC(CC(C)(C)C)C(C#N)(c2ccc(Cl)cc2F)C1c1cccc(Cl)c1F (stereo unspecified) + CC(C)C[C@H](NC(=O)[C@H](CCc1ccccc1)NC(=O)CN1CCOCC1)C(=O)N[C@@H](Cc1ccccc1)C(=O)N[C@@H](CC(C)C)C(=O)[C@@]1(C)CO1 [Carfilzomib],79.1,62.7

# From the supplement of paper PMC6992640
